Composite z-score and z-score data for 5 compounds are collected here from PubChem BioAssay.

Molecules are shown by their SMILES. Active and inactive are the calls of the source. Unless noted, no rule for the calls is given here.

Test [1] is described as follows: anti-His antibody binders, primary screen, artefact control for SMM control protein annotation, biochemical, small-molecule microarray, 635 nm fluorescence (AID 1128).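 Also: score merges feature fluorescence with signal-to-noise for each printed compound spot.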 The following applies: anti-His Alexa647 antibody binding, higher = more signal.
Test [2] has as its system Human papillomavirus type 1a E7 protein (residues 1-88). Briefly: HPV1a E7 small-molecule binders, primary screen, biochemical, small-molecule microarray, residues 1-88, 635 nm (AID 1129). Particulars: small-molecule microarray binding, fluorescence 635 nm; higher = more signal.
Test [3] deals with Focal adhesion kinase 1 (Homo sapiens) (UniProt Q05397). Briefly: small-molecule microarray binders of FAK, primary screen, biochemical, 635/667 nm fluorescence, BSA, DTT (AID 1130).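 Also: composite of spot emission at 667 nm and signal to noise over triplicate slides.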 Particulars: PTK2 binding, 635 nm fluorescence, higher = more signal.
Chain of Focal adhesion kinase 1 (Homo sapiens) (Q05397 whole entry, looked up): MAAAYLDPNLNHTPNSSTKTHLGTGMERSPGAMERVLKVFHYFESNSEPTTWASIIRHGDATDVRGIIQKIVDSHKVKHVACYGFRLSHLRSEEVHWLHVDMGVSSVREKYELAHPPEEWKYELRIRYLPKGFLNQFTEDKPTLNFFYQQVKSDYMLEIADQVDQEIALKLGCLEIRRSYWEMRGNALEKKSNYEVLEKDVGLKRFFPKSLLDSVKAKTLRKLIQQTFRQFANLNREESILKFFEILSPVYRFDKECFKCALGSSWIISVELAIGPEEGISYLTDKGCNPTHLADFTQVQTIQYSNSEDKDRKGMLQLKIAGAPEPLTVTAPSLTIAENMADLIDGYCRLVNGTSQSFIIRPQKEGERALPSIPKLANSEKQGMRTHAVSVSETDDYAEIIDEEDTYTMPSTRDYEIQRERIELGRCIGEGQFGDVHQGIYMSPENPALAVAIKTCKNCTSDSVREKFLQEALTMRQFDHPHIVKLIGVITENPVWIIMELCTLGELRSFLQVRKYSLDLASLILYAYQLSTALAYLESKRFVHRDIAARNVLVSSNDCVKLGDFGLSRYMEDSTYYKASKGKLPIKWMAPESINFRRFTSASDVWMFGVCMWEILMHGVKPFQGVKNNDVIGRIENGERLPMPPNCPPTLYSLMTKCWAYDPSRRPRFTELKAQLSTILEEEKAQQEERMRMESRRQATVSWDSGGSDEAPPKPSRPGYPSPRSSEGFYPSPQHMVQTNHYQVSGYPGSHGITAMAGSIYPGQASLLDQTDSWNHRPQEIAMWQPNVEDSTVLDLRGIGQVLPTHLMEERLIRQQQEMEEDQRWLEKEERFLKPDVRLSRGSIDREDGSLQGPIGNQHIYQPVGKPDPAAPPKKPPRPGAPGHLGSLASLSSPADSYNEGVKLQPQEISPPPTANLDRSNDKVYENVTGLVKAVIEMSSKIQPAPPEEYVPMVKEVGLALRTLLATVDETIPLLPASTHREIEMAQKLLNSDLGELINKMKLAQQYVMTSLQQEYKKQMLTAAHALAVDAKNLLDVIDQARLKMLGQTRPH
Test [4] deals with Fibrinogen (Alexa647-labelled). The test can be described thus: fibrinogen binders on compound microarrays, profiling panel, artefact control for SMM control-protein annotation, biochemical, small-molecule microarray, 635/667 nm fluorescence (AID 1131).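 Also: z-score merges 667 nm fluorescence with per-spot signal-to-noise over triplicate slides.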 Particulars: fibrinogen-A647 binding fluorescence, higher = more signal.
Test [5] addresses Follistatin (Homo sapiens) (UniProt P19883). Briefly: follistatin binders on small-molecule microarrays, primary screen, biochemical, small-molecule microarray, 635/667 nm fluorescence (AID 1132). Particulars: FST binding, 635 nm fluorescence, higher = more signal.
Test [6] has as its target Fibroblast growth factor 2 (Homo sapiens) (UniProt P09038). The test can be described thus: FGF2 binders on small-molecule microarrays, primary screen, biochemical, small-molecule microarray, 635/667 nm fluorescence (AID 1133). The following applies: small-molecule microarray binding, FGF2, fluorescence 635/667; higher = more signal.
A short description of test [7]: mitochondrial membrane potential change in A549 cells, profiling panel, cell-based, JC-1 fluorescence, basal, 24 h, 100 nL (AID 1138).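 Also: A549 lung adenocarcinoma cells under basal conditions with no added stimulus; test concentration not given here.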 The following applies: higher = more signal.
A further test relates to Lefty1. Briefly: Lefty1 binders on small-molecule microarrays, primary screen, biochemical, small-molecule microarray, 635/667 nm fluorescence (AID 1139). Particulars: small-molecule microarray binding, fluorescence 635/667; higher = more signal.
Test [8] relates to wheat germ agglutinin (Triticum aestivum), Alexa647-labelled. Briefly: wheat germ agglutinin binders on compound microarrays, profiling panel, artefact control for SMM control-protein annotation, biochemical, small-molecule microarray, 635/667 nm fluorescence (AID 1140).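 Also: score merges 667 nm feature emission with signal to noise over triplicate slides.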 Particulars: WGA-A647 binding, 635 nm fluorescence, higher = more signal.
For test [9], the target named is Luciferin 4-monooxygenase (Photinus pyralis) (UniProt P08659). Briefly: firefly luciferase enzyme inhibitors, primary screen, biochemical, luminescence, purified enzyme, 2006 set (AID 1141).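 Also: cell-free assay with purified firefly luciferase at 100 ng per well in PBS; test concentration not given here.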 Particulars: SteadyGlo luminescence, 30 min, higher = more signal, called active from +8 up or from −8 down.
Chain of Luciferin 4-monooxygenase (Photinus pyralis) (P08659 whole entry, looked up): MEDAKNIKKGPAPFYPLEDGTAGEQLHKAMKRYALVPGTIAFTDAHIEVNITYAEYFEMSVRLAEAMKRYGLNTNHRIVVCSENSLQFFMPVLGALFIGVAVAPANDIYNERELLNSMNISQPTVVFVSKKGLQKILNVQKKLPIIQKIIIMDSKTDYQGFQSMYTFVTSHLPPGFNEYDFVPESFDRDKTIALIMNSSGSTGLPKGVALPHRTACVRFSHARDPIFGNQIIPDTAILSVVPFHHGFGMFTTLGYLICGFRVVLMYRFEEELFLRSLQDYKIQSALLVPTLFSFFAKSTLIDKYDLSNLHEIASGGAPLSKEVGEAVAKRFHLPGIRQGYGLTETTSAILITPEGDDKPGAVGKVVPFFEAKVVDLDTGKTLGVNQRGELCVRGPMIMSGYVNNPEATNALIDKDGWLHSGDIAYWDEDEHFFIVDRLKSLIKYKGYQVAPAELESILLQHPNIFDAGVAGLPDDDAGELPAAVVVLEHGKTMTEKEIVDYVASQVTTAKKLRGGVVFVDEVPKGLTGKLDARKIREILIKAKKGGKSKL
Test [10] has as its system Wnt5a (protein binding on small-molecule microarray). The test can be described thus: Wnt5a binders on small-molecule microarray, primary screen, biophysical, 635/667 nm fluorescence (AID 1142).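 Also: fluorescence read at 667 nm with signal to noise per printed feature.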 The following applies: 635 nm fluorescence, higher = more signal.
A short description of test [11]: cell viability in Huh7 cells, primary screen, cytotoxicity control for HCV replication inhibitor project, CellTiter-Glo luminescence, basal, 48 h (AID 1143).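 Also: Huh7 hepatoma cells carrying a hepatitis C replication reporter with no stimulus; test concentration not given here.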 Particulars: Huh7 HCV replicon, higher = more signal, called active from +8 up or from −8 down.
The nature of test [12]: P. aeruginosa biofilm formation inhibitors, primary screen, PAO1 strain, BacTiter-Glo luminescence, LB-PBS (AID 1144). The following applies: 12 h, higher = more signal.
Test [13] in a line: CREB reporter modulators without forskolin, primary screen, cell-based, PC12, CRE-LacZ reporter, unstimulated (AID 1145). The following applies: no forskolin, luminescence, 4.5 h, higher = more signal, called active from +8 up or from −8 down.
Test [14] in a line: CREB reporter modulators under forskolin, primary screen, cell-based, PC12, CRE-LacZ reporter, forskolin-stimulated (AID 1146).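 Also: PC12 cells with 6xCRE LacZ reporter stimulated by forskolin 10 µM; beta-galactosidase reporter signal reflecting CREB driven transcription.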 Particulars: luminescence, 4.5 h, higher = more signal, called active from +8 up or from −8 down.
For test [15], the target named is Streptavidin (Streptomyces avidinii) (UniProt P22629). Briefly: streptavidin binders on small-molecule microarray, primary screen, artefact control for SMM compound annotation, biophysical, 635/667 nm fluorescence (AID 1147).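 Also: signal reflects streptavidin binding to arrayed compounds as a control protein.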 Particulars: streptavidin binding, higher = more signal.
Chain of Streptavidin (Streptomyces avidinii) (P22629 whole entry, looked up): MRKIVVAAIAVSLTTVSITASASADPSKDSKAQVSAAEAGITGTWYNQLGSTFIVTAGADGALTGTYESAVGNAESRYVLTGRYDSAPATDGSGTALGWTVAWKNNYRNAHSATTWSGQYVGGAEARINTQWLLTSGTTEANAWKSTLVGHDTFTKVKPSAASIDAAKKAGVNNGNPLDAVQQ
Test [16] can be described thus: small-molecule binders of probe aInhba, primary screen, biochemical, small-molecule microarray, 635/667 nm fluorescence (AID 1148).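 Also: score merges 667nm spot fluorescence with signal-to-noise for antibody binding to printed compounds.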 Particulars: higher = more signal.
Test [17] deals with Torsin-1A (Homo sapiens) (UniProt O14656). Briefly: torsin A binders from cell lysate, primary screen, small-molecule microarray, wild-type, 635/667 nm (AID 1149). The following applies: COS7 hTOR1A-WT lysate, 635 nm fluorescence, higher = more signal.
Chain of Torsin-1A (Homo sapiens) (O14656 whole entry, looked up): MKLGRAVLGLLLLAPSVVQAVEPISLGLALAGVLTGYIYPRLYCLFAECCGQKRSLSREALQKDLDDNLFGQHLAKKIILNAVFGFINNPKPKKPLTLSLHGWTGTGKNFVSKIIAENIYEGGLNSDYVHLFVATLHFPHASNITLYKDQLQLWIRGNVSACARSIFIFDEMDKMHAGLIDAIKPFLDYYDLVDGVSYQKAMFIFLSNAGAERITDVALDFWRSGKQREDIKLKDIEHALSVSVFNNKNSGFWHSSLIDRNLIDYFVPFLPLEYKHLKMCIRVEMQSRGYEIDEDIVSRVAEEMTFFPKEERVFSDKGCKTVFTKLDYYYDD
For test [18] the target is unchanged. Briefly: small-molecule binders of mutant TOR1A in lysate, primary screen, cell lysate, small-molecule microarray, COS7 lysate, 635/667 nm fluorescence (AID 1150).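 Also: score pools 667 nm emission and signal to noise measuring lysate protein binding.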 Particulars: COS7 hTOR1A mutant lysate, 635 nm fluorescence, higher = more signal.
For test [19], the system named is Sonic hedgehog protein (Shh). The test can be described thus: small-molecule binders of Shh protein, primary screen, biochemical, small-molecule microarray, 635/667 nm fluorescence (AID 1151).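 Also: Shh protein binding to compounds spotted on small-molecule microarray slides; score combines spot fluorescence intensity with signal-to-noise across triplicate slides.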 Particulars: small-molecule microarray binding, 635 nm fluorescence; higher = more signal.

Chain of Fibroblast growth factor 2 (Homo sapiens) (P09038 whole entry, looked up): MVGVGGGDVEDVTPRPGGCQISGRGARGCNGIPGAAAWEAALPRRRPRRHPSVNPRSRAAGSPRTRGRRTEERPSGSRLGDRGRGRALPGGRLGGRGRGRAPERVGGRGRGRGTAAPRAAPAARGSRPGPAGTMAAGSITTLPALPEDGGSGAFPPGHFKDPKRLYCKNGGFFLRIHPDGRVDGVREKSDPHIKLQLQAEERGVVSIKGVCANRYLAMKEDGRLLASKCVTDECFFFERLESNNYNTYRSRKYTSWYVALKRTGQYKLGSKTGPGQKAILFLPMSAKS
Chain of Follistatin (Homo sapiens) (P19883 whole entry, looked up): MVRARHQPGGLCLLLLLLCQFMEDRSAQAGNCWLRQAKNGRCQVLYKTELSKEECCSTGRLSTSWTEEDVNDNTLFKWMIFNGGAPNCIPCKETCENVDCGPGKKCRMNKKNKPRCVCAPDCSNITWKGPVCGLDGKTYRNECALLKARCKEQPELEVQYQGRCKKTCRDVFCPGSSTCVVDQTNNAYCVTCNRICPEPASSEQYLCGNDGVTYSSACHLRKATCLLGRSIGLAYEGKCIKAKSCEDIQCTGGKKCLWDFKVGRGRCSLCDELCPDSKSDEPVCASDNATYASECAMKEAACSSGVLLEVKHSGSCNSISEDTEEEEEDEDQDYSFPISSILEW

In the case of `C=CCC(OC(C)=O)[C@@H]1[C@@H](N(Cc2ccc(-c3ccccc3)cc2)C(=O)c2ccc(-c3ccccc3)cc2)c2cc(OCCCO)ccc2N1C(=O)c1ccc2ccccc2n1` (stereo not given in full), the composite z-score in [1] was -0.513; in test [2] it was 0.907; in [3], 0.879; in [4], -0.239; in test [5] it was 0.548; in test [6] it was 0.051. Besides, the composite z-score in the test with Lefty1 is -0.101; in [8], 0.152; in [10], -0.0949; in test [15], 0.21; in [16], 0.333; with Torsin-1A (Homo sapiens) [17], -0.178. Also, the values for the composite z-score (with Torsin-1A (Homo sapiens) [18]; in [19]) were 0.342 and 0.767, respectively. Moreover, the z-score in test [7] was 1.61; in test [9] it was -1.46 (inactive); in [11], 0.115 (inactive); in test [12] it was 0.196 (inactive); in [13], 0.992 (inactive); in [14], 0.705 (inactive).

Regarding `CC(C)CNC(=O)[C@@H]1c2ccccc2C(=O)N(Cc2ccccc2)[C@H]1c1ccc(CO)cc1`, the composite z-score is 1.85 in test [1]; 0.601 in [2]; 0.0313 in test [3]; -0.66 in test [4]; -0.0977 in [5]; 0.605 in test [6]. Besides, the composite z-score in the test with Lefty1 is -1.7; in test [8] it was -0.481; in test [10] it was -0.267; in test [15], -1.04; in test [16], -0.285; with Torsin-1A (Homo sapiens) [17], 0.3. Moreover, the composite z-score with Torsin-1A (Homo sapiens) [18] was 1.2; in test [19], -0.693. In addition, the z-score was 0.0606 in test [7]; 0.0723 (inactive) in test [9]; -0.692 (inactive) in test [11]; -0.33 (inactive) in [12]; 0.441 (inactive) in [13]; -0.0682 (inactive) in test [14].

On to `COC(=O)[C@@]1(CCS(=O)(=O)c2ccccc2)N=C(c2ccc(OCCCO)cc2)O[C@H]1c1ccccc1N=[N+]=[N-]`, for which the composite z-score in test [1] was determined as 1.65; in [2] it was 1.21; in test [3], 0.621; in test [4], 0.757; in test [5], 0.993; in test [6], 0.89. For the same compound, the composite z-score turned out to be 0.162 in the test on Lefty1; 0.647 in [8]; 0.0174 in [10]; 0.586 in test [15]; 0.0519 in [16]; 1.83 with Torsin-1A (Homo sapiens) [17]. For the same compound, the composite z-score with Torsin-1A (Homo sapiens) [18] came to 1.04; in test [19], 1.2. Besides, the z-score in test [7] is 0.797; in test [9], -1.93 (inactive); in test [11], -3.08 (inactive); in test [12], -0.16 (inactive); in test [13], 0.377 (inactive); in [14], -0.112 (inactive).

In the case of `C=CCC(OC(C)=O)[C@@H]1[C@@H](N(Cc2ccc(-c3cccc(C(F)(F)F)c3)o2)C(=O)Cc2ccc(OC)cc2)c2cc(OCCCO)ccc2N1C(=O)c1ccc2ccccc2n1` (stereo not given in full), the composite z-score in [1] is 0.292; in test [2] it was -1.64; in [3], -0.236; in [4], -0.665; in [5], 0.767; in [6], -0.149. The composite z-score is 0.0089 in the test with Lefty1; 0.113 in test [8]; -0.162 in test [10]; -0.356 in test [15]; 0.0517 in [16]; 0.0833 with Torsin-1A (Homo sapiens) [17]. In addition, the composite z-score is -0.475 in the test with Torsin-1A (Homo sapiens) [18] and 0.38 in [19]. Further, the z-score in test [7] was -0.448; in test [9], 0.471 (inactive); in test [11], -1.45 (inactive); in [12] it was 0.6 (inactive); in [13] it was 0.339 (inactive); in test [14], 0.792 (inactive).

Turning to `O=C1NC(=O)C2C1C=CC(C(O)c1ccc(F)cc1)N2Nc1ccccn1` (stereo not given), the composite z-score in test [1] amounted to 0.842; in test [2] it was 0.399; in test [3] it was 0.113; in test [4], 0.796; in [5] it was 0.269; in test [6], 0.0568. For the same compound, the composite z-score in the test with Lefty1 was -0.269; in test [8], 0.118; in test [10], -0.138; in test [15], -0.0345; in test [16], -0.0645; in the test with Torsin-1A (Homo sapiens) [17] it was 0.286. The composite z-score stood at 0.0123 in the test with Torsin-1A (Homo sapiens) [18] and 0.123 in test [19]. For the same compound, the z-score in test [7] is -0.108; in test [9], -0.855 (inactive); in [11], 0.74 (inactive); in [12], -1.36 (inactive); in test [13] it was -0.136 (inactive); in test [14], 0.0662 (inactive).
